EPAC1 agonist: Validation qHTS for agonist of cAMP-regulated guanine nucleotide exchange factor 3 (EPAC1); Rap guanine nucleotide exchange factor 3 (Homo sapiens), O95398; EPAC1 Rap1b BODIPY-GDP exchange, fluorescence; Potency, µM, without a hit: max response, positive = active, most hits filed as activators; 16,000 tested, 1% active; note: nearly all actives have a fitted effect of over 70% in size
EPAC2 antag: Validation qHTS for antagonist of cAMP-regulated guanine nucleotide exchange factor 4 (EPAC2); EPAC2 Rap1B BODIPY-GDP exchange, fluorescence; Potency, µM (highest dose often 112 µM), without a hit: top-dose activity, negative = inhibition, most hits filed as inhibitors; 16,000 tested, 1.7% active; AID 1645886, 2021;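 note: 100% = activation by cAMP agonist control; nearly all actives have a fitted effect of over 40% in size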
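Fluorescent exchange read-out: 100 nM EPAC2 with 250 nM RAP1B–BODIPY-GDP and 50 uM GDP; BODIPY-GDP release lowers fluorescence. Read at 480/540 nm every 5 min for 30 min at room temperature; normalized to 6.5 mM cAMP.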
* = called active by the depositor; i = inactive; ? = inconclusive; ! = repeats disagree; [ ] = another dose, or the depositor's remark. In the library only some 2.9% were active in any assay of this set; here they are far more common. Calls come from the whole dose curve; as a rule, active = well fitted curve in the direction sought with a large enough effect; inconclusive = small, poorly fitted or top-dose-only effect, or another doubt; inactive = no such curve, though single readings can be large; an effect the other way counts as inactive or inconclusive. Unless noted, % is set by controls: 0 for no effect and ±100 for the full control effect; potency is the fitted concentration of half-maximal effect.

SMILES	EPAC1 agonist	EPAC2 antag
C=CCCCCCCCCCCCC(O)CC(O)CO (stereo unspecified) (tested in a mixture with another compound)	-143%	40µM*
C[C@]12CC[C@@H]3c4ccc(O)cc4CC[C@H]3[C@@H]1CC[C@@H]2OP(=O)(O)O	2%	1%
COc1ccc(/C=C/C(=O)c2cccs2)c(OC)c1	?	-24%
CC(=O)N1CCC2(CC1)CCN(C(c1ccccc1)c1ccccc1)CC2	-63%	-30%
C[C@@]12C(=O)OC(=O)[C@@]1(C)[C@@H]1CC[C@@H]2O1	-12%	56µM*
Cc1c(C)c2c(c(C)c1OC(=O)CCC(=O)OCCO)CC[C@@](C)(CCC[C@H](C)CCC[C@H](C)CCCC(C)C)O2	-240%	43%
COc1cc(O)c(C(=O)/C=C/c2ccc(OC)c(O)c2)c(OC)c1	100µM*	-27%
COc1cccc(OC)c1OCCNC[C@@H]1COc2ccccc2O1	-16%	-28%
C=CC(C1=CC(=O)C(OC)=CC1=O)c1ccccc1 (stereo unspecified)	18%	35µM*
COCC(=O)Nc1cc(C(=O)N2CCN(C)C(c3ccccc3)C2)c2c(c1)nc(-c1ccncc1)n2C (stereo unspecified)	-9%	3%
COc1ccc(C(Cl)=C(c2ccc(OC)cc2)c2ccc(OC)cc2)cc1	?	3.2µM*!
Cc1oc(-c2ccccc2NC(=O)C2CCC2)nc1CNC(=O)c1ccc(C#CC(C)(C)O)cc1	10%	?
CN(C)c1ncc2nc(CCc3ccccc3)c(=O)n(-c3ccccc3)c2n1	112µM*	-1%
CC(C)(C=O)Cc1cc(C(C)(C)C)c(O)c(C(C)(C)C)c1	5%	?
CC[C@@H](C(=O)O)[C@@H]1O[C@@H]([C@@H](C)[C@H](O)[C@H](C)C(=O)[C@H](CC)[C@H]2O[C@]3(C=C[C@@H](O)[C@]4(CC[C@@](C)([C@H]5CC[C@](O)(CC)[C@H](C)O5)O4)O3)[C@H](C)C[C@@H]2C)[C@@H](C)C[C@@H]1C	-43%	16%
COc1ccc(-c2nc3cnc(Nc4ccccc4)nc3n(CCC#N)c2=O)cc1	112µM*	-4%
CCCCCCCCCCCCCCCC[n+]1ccc(C)c2ccccc21	-84%	-48%
COc1cc(-c2cccc(OC)c2OC)cc2c1OCCN(Cc1cn[nH]c1-c1ccc(Cl)cc1)C2	3%	?
COCC(=O)Nc1cc(C(=O)N2CCC(c3ccccc3)CC2)cc2nc(-c3ccccc3)n(C)c12	-2%	?
O=S(=O)(O)c1ccc2c(N=Nc3ccc(S(=O)(=O)O)c4ccccc34)c(O)c(S(=O)(=O)O)cc2c1	-63%	50µM*
CC1(C)[C@@H](OC(=O)CCC(=O)O)CC[C@]2(C)[C@H]3C(=O)C=C4[C@@H]5C[C@@](C)(C(=O)O)CC[C@]5(C)CC[C@@]4(C)[C@]3(C)CC[C@@H]12	-7%	4µM*
C=C[C@]1(C)C[C@@H](OC(=O)CSC(C)(C)CNC(=O)[C@H](N)C(C)C)[C@]2(C)[C@H](C)CC[C@]3(CCC(=O)[C@H]32)[C@@H](C)[C@@H]1O	-6%	-25%
Cc1cc(-c2cc(F)cc3c2OC(CNC(=O)CCn2cncn2)C3)ccc1F (stereo unspecified)	6%	79µM*
O=C(NC(c1cccnc1)C(F)(F)F)c1cnn(-c2nccc(-c3cccs3)n2)c1C1CC1 (stereo unspecified)	16%	-16%
CCCCCCCCCCCCCCCC[n+]1ccc(/C=C/c2c[nH]c3ccccc23)cc1	?	491%
SMILES	EPAC1 agonist	EPAC2 antag
CCCc1c(OCCCCc2nn[nH]n2)ccc(C(C)=O)c1O	10%	8.9µM*!
CC(C)CN(C[C@@H](O)[C@H](Cc1ccccc1)NC(=O)O[C@@H]1CCOC1)S(=O)(=O)c1ccc(N)cc1	-13%	-5%
COC(=O)c1c(C)[nH]c(C)c1C(=O)c1ccccc1Cc1ccccc1	4%	79µM*!
CC[n+]1c(/C=C/C=C2/N(C)c3ccccc3C2(C)C)sc2ccccc21	?	100%
Cc1cc(C)n(-c2cccc(C(=O)NCC3Cc4cccc(-c5cccnc5)c4O3)c2)n1 (stereo unspecified)	0%	-3%
CCOC(=O)N1CCN(Cc2ccc3c(c2)CN(C(=O)c2ccc4ncccc4c2)CCO3)CC1	1%	-11%
Cc1noc(C)c1-c1nc(N2CCOCC2)c2ccccc2n1	-31%	2%
COc1c(-c2ccccc2)oc2c(ccc3occc32)c1=O	?	4.5µM*
CN=C(N)NC(=O)Nc1c(C)cccc1C	2%	16%
COc1ncc2ncc(=O)n(Cc3cccs3)c2n1	3%	-21%
COc1ccccc1C1CN(CCNC(=O)c2cnsn2)Cc2ccccc2O1 (stereo unspecified)	22%	-21%
COc1cccc(Nc2ncc3nc(-c4cccs4)c(=O)n(Cc4cccs4)c3n2)c1	?	4%
CCN(CC)C(=O)c1cc(S(=O)(=O)Cc2ccccc2)c(N2CCC(c3ccccc3)CC2)cc1N(CC)CCN(C)C	-38%	-15%
C=C[C@]1(C)C[C@@H](OC(=O)CSCCN(CC)CC)[C@]2(C)[C@H](C)CC[C@]3(CCC(=O)[C@H]32)[C@@H](C)[C@@H]1O	-26%	1%
COc1ccc(Oc2ncc3nc(-c4cc(F)cc(F)c4)c(=O)n(CCC#N)c3n2)cc1	-63%	-23%
Cc1cc(/C=C/c2ccnc3ccccc23)ccc1N(C)C	100µM*	150%
COc1ccc(O)c(CN2CCC3(CC2)c2ccccc2[C@@H](NC(=O)c2cccc(F)c2)[C@@H]3OC)c1	19%	-3%
CCNc1ncc2nc(-c3cccs3)c(=O)n(C[C@H]3CCCO3)c2n1	-11%	3%
Cc1c(C(=O)NCc2nccs2)cnn1-c1ncc2c(n1)-c1ccccc1CC2	-1%	-11%
Cc1ccc(C(=O)NCCc2nnc3n2CCN(Cc2ccnc4ccccc24)CC3)c(C)c1	-15%	-7%
COCCn1c(=O)c(-c2cccs2)nc2cnc(N(C)C)nc21	112µM*	43%
COCCn1c(=O)c(-c2cccs2)nc2cnc(Nc3ccccc3)nc21	100µM*	71%
COC(=O)C1=C(C)NC(C)=C(C(=O)OC(C)C)C1c1cccc2nonc12 (stereo unspecified)	-11%	50µM*!
O=C(O)c1ccccc1Nc1cccc(C(F)(F)F)c1	-59%	35µM*!
CN(C)C(=O)c1ccc(/C=C/c2ccnc3ccccc23)cc1	?	20%
CO[C@H]1C[C@H](O[C@H]2[C@H](C)[C@@H](O[C@@H]3O[C@H](C)C[C@H](N(C)C)[C@H]3OC(C)=O)[C@@H](C)C[C@]3(CO3)C(=O)[C@H](C)[C@@H](OC(C)=O)[C@@H](C)[C@@H](C)OC(=O)[C@@H]2C)O[C@@H](C)[C@@H]1OC(C)=O	-16%	-24%[56.6 µM]
COC(=O)c1c(Cl)c(Cl)c(C(=O)OC)c(Cl)c1Cl	?	-22%
COC(=O)C1=C(C)NC(C)=C(C(=O)OCC(C)=O)C1c1ccccc1[N+](=O)[O-] (stereo unspecified)	9%	-8%
COCCn1c(=O)c(-c2ccc(OC)cc2)nc2cnc(Nc3ccccc3)nc21	-19%	-18%

Bioassay records deposited in PubChem BioAssay by National Center for Advancing Translational Sciences (NCATS).
